Values without a mark were called inactive.

This assay has as its system NHEM-hTERT. In words: cell viability relative to DMSO control (fraction of DMSO control); higher = less cytotoxic, active = 0.5 or less. The note with it: 1 µM; 120 h. An outline of the steps:
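Cells in 40 µl per well went into 384-well plates pre-spotted acoustically with a TargetMol library of 315 approved anti-cancer drugs, each at 1 µM in duplicate, for 120 h. Seeding was 2500/well for NHEM-hTERT immortalized melanocytes and 1500/well for patient-derived Mel-DCC-11 and its resistant subline Mel-DCC-11-R, which was run alone and with 8 µM of its selecting drug. Luminescence was read with ATPlite 1step. Viability was normalised to vehicle-treated controls and averaged over duplicates.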
As to `CS(=O)(=O)OCCCCOS(C)(=O)=O` [Busulfan], the cell viability is 1.14.
The result for `C=C1CC[C@@H]2[C@](C)(CO)[C@H](O)CC[C@@]2(C)[C@@H]1C/C=C1/C(=O)OC[C@H]1O` [Andrographolide] reads 1.17.
For `N#CC1(c2ccc(NC(=O)c3cccnc3NCc3ccncc3)cc2)CCCC1` [Apatinib] the value was 0.966; for `CN(CCOc1ccc(CC2SC(=O)NC2=O)cc1)c1ccccn1.O=C(O)/C=C\C(=O)O` (stereo unspecified) [Rosiglitazone maleate], 1.06.
The result for `COc1ccc(C(Cl)=C(c2ccc(OC)cc2)c2ccc(OC)cc2)cc1` [Chlorotrianisene] reads 0.795.
Take `O=C(/C=C/c1ccc(O)cc1)c1ccc(O)cc1O` [Isoliquiritigenin]: the cell viability was 0.982.
The result for `CCCCCCCCCCCCCCCCOP(=O)([O-])OCC[N+](C)(C)C` [Miltefosine] reads 1.17; that for `COc1cc2c(N3CCN(C(=O)Nc4ccc(OC(C)C)cc4)CC3)ncnc2cc1OCCCN1CCCCC1` [Tandutinib], 1.15.
For `CCc1cn([C@H]2C[C@H](O)[C@@H](CO)O2)c(=O)[nH]c1=O` [Edoxudine] the value was 0.967; for `COC(=O)C[C@](O)(CCCC(C)(C)O)C(=O)O[C@@H]1C(OC)=CC23CCCN2CCc2cc4c(cc2[C@H]13)OCO4` (stereo partly specified) [Homoharringtonine], 0.228 (active); for `CC[C@]1(O)C[C@@H]2C[N@@](CCc3c([nH]c4ccccc34)[C@@](C(=O)OC)(c3cc4c(cc3OC)N(C)[C@H]3[C@@](O)(C(=O)OC)[C@H](OC(C)=O)[C@]5(CC)C=CCN6CC[C@]43[C@@H]65)C2)C1.O=S(=O)(O)O` [Vinblastine sulfate], 0.567.
The result for `CC=Cc1ccc(OC)cc1` (stereo in doubt) [cis-Anethol] reads 0.759.
Consider `CCN(CC)CCNC(=O)c1c(C)[nH]c(/C=C2\C(=O)Nc3ccc(F)cc32)c1C.C[C@@H](CC(=O)O)C(=O)O` [Sunitinib Malate], for which the cell viability is 1.03.
`COc1cc2nccc(Oc3ccc(NC(=O)Nc4cc(C)on4)c(Cl)c3)c2cc1OC` [Tivozanib]: the cell viability was 1.09.
For the molecule `C=CC(=O)N1CCC[C@@H](n2nc(-c3ccc(Oc4ccccc4)cc3)c3c(N)ncnc32)C1` [Ibrutinib], the cell viability is 1.05.
Consider `Cn1nnc(-c2ccc(-c3ccc(N4C[C@H](CO)OC4=O)cc3F)cn2)n1` [Torezolid], for which the cell viability is 0.958.
Regarding `CCc1cc2c(cc1N1CCC(N3CCOCC3)CC1)C(C)(C)c1[nH]c3cc(C#N)ccc3c1C2=O` [Alectinib], the cell viability is 0.977.
Consider `Nc1nc(=O)c2c([nH]1)NCC(CNc1ccc(C(=O)N[C@@H](CCC(=O)[O-])C(=O)[O-])cc1)N2C=O.[Ca+2]` (stereo partly specified) [Calcium folinate], for which the cell viability was 1.16.
The result for `Cl.Cl.Cl.Cl.Cl.Cl.Cl.Cl.c1cc(CN2CCCNCCNCCCNCC2)ccc1CN1CCCNCCNCCCNCC1` [AMD 3100 octahydrochloride] reads 1.14; that for `CNC(=O)c1ccc(N2C(=S)N(c3ccc(C#N)c(C(F)(F)F)c3)C(=O)C2(C)C)cc1F` [Enzalutamide], 1.11.
Turning to `CC[C@@]1(O)C(=O)OCc2c1cc1n(c2=O)Cc2cc3c(CN(C)C)c(O)ccc3nc2-1.Cl` [Topotecan hydrochloride], the cell viability was 0.768.
For `CC[C@@H](CO)NCCN[C@@H](CC)CO.Cl.Cl` [Ethambutol dihydrochloride] the value was 1.2.
The result for `C=C(c1ccc(C(=O)O)cc1)c1cc2c(cc1C)C(C)(C)CCC2(C)C` [Bexarotene] reads 1.2; that for `CC(O)(P(=O)([O-])O)P(=O)([O-])O.[Na+].[Na+]` [Sodium etidronate], 0.984; that for `CNC(=O)c1cc(Oc2ccc(NC(=O)Nc3ccc(Cl)c(C(F)(F)F)c3)cc2)ccn1.Cc1ccc(S(=O)(=O)O)cc1` [Sorafenib tosylate], 0.904.
For `COc1cccc2c1C(=O)c1c(O)c3c(c(O)c1C2=O)C[C@@](O)(C(C)=O)C[C@@H]3O[C@H]1C[C@H](N)[C@H](O)[C@H](C)O1.Cl` [Daunorubicin hydrochloride] the value was 0.363 (active); for `COc1cc2nccc(Oc3ccc(NC(=O)NC4CC4)c(Cl)c3)c2cc1C(N)=O` [Lenvatinib], 0.784; for `Oc1cc(O)cc(/C=C/c2ccc(O)c(O)c2)c1` [Piceatannol], 1.09.
On to `CS(=O)(=O)CCNCc1ccc(-c2ccc3ncnc(Nc4ccc(OCc5cccc(F)c5)c(Cl)c4)c3c2)o1.Cc1ccc(S(=O)(=O)O)cc1.Cc1ccc(S(=O)(=O)O)cc1` [Lapatinib Ditosylate], for which the cell viability is 1.13.
Take `S=c1nc[nH]c2nc[nH]c12` [Mercaptopurine]: the cell viability was 1.07.
The result for `CN(N=O)C(=O)N[C@@H]1[C@@H](O)[C@H](O)[C@@H](CO)O[C@@H]1O` [Streptozocin] reads 1.11.
On to `S=P(N1CC1)(N1CC1)N1CC1` [Triethylenethiophosphoramide], for which the cell viability was 0.98.
On to `Nc1[nH]c(=O)ncc1F` [Fluorocytosine], for which the cell viability is 1.04.
With `COc1cccc2c1C(=O)c1c(O)c3c(c(O)c1C2=O)C[C@@](O)(C(=O)CO)C[C@@H]3O[C@H]1C[C@H](N)[C@H](O)[C@H](C)O1.Cl` [Doxorubicin hydrochloride], the cell viability is 0.454 (active).
For `O=C(CCBr)N1CCN(C(=O)CCBr)CC1` [Pipobroman] the value was 0.902.
For `CC(C)NCC(O)COc1cccc2ccccc12.Cl` (stereo unspecified) [Propranolol hydrochloride] the value was 1.16.

The values above are taken from the supplement of paper PMC12808144.
